This is one part of a sample in which hits are shown more often than they occur.
Dicer inh: inhibitors of human Dicer processing of pre-microRNA; Q9UPY3; cat-ELCCA pre-miR-21 Dicer processing, chemiluminescence; hits give high values; z-score at 25 µM; 47,000 compounds, 6% hits; AID 1347074; in the data active means z-score above about 3, passing the limit was not always enough;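 further: higher signal means more uncleaved substrate so more Dicer inhibition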
Target sequence (Q9UPY3 whole entry, looked up): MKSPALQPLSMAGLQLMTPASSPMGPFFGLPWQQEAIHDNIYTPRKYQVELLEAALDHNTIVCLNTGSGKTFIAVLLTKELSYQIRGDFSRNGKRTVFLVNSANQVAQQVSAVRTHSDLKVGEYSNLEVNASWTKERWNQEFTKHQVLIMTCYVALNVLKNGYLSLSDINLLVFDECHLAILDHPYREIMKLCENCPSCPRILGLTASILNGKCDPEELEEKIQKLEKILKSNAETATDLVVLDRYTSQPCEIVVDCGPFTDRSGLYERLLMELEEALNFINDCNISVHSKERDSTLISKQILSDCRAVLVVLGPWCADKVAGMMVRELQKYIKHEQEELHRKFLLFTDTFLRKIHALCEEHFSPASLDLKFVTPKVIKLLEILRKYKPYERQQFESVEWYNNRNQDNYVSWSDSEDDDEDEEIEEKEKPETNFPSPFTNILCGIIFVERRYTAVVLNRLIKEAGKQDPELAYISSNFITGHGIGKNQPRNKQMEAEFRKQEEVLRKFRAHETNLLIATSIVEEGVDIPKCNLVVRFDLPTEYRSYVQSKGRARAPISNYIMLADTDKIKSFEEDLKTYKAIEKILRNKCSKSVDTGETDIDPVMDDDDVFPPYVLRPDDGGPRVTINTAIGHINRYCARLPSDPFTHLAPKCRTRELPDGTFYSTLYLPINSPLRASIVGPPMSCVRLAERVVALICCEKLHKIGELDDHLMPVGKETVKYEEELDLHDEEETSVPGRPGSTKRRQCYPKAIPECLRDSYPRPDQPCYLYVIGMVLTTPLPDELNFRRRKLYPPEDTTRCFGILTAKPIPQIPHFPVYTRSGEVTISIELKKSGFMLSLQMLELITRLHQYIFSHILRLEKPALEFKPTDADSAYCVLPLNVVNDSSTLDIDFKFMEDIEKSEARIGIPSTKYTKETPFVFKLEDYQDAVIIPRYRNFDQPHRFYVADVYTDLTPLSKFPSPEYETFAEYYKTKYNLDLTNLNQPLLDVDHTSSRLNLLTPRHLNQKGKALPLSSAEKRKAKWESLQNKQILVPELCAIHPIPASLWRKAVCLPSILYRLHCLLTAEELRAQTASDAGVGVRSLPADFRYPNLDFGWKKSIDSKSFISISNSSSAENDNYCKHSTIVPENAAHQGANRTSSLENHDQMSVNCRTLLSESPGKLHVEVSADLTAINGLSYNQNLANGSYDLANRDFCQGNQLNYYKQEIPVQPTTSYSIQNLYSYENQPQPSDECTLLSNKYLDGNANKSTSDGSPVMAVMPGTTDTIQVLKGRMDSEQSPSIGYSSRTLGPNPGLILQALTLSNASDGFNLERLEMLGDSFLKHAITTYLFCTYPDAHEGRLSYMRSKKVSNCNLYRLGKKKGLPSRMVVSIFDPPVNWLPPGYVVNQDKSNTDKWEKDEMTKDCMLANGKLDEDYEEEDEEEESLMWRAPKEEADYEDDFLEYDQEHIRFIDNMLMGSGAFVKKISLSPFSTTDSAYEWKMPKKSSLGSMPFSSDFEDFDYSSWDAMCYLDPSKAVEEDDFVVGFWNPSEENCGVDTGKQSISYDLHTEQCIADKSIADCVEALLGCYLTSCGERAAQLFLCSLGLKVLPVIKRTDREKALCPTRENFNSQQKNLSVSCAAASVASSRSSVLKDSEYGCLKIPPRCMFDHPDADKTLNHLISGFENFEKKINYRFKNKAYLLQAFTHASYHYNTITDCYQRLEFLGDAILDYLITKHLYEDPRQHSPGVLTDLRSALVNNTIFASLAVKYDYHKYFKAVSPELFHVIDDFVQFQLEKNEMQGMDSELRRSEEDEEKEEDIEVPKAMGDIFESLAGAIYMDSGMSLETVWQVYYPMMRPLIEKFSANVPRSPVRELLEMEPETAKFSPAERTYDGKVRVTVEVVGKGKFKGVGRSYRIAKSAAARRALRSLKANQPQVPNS
A number is an active result.

`Cc1ccc2ccc(C(Nc3ccccn3)c3cccc(Cl)c3)c(O)c2n1` (centres undefined) gave Dicer inh 15.9.
Screening CN1C(=O)C2(/C(=C(/O)c3ccccc3)C(=O)C(=O)N2CCCN2CCOCC2)c2ccccc21 (centres undefined) returned Dicer inh 5.3.
COc1cccc(NC2SC(=O)N(c3ccccc3)C2=O)c1 (centres undefined) was read as Dicer inh 49.
For CC(C)N(CCC#N)C(=O)Nc1ccc2c(c1)CCO2 the results were Dicer inh inactive.
For O=[N+]([O-])c1ccc(C2Nc3cc(Cl)ccc3O2)s1 (centres undefined) the results were Dicer inh inactive.
CCOC(=O)c1c(C)oc2c(Br)cc(NS(=O)(=O)c3ccc(Cl)c(C)c3)cc12 was read as Dicer inh inactive.
Screening CCOC(=O)/C(C)=N/Nc1ccccc1 returned Dicer inh inactive.
COc1cccc2c1OC(c1cccc(OC)c1OC)N1N=C(c3ccccc3O)CC21 (centres undefined) was read as Dicer inh inactive.
`Cc1nc2ccccc2c(C(=O)O)c1C(=O)O` gave Dicer inh inactive.
`COc1ccc(/C(O)=C2\C(=O)C(=O)N(CCCN3CCOCC3)C2c2ccc(OC)cc2)cc1` (centres undefined) gave Dicer inh inactive.
Screening O=S(=O)(CS(=O)(=O)c1ccccc1)c1ccccc1 returned Dicer inh inactive.
C#CCOC(=O)Nc1cc(C)n(-c2ccccc2)n1 was read as Dicer inh inactive.
Screening Cc1cc(C)c2nc(C3C(=O)c4ccccc4C3=O)ccc2c1 returned Dicer inh inactive.
Screening Cc1cc(C)cc(CC2CC(=O)N(c3ccccc3)C2=O)c1 (centres undefined) returned Dicer inh inactive.
CCc1ccc(S(=O)(=O)N2CCN(Cc3ccc4c(c3)OCO4)CC2)cc1 was read as Dicer inh inactive.
`Cc1cc(C)c2c(N)c(S(=O)(=O)Cc3ccccc3)sc2n1` gave Dicer inh 4.1.
CC1=C(C(=O)OCCOc2ccccc2)C(c2coc3ccccc3c2=O)C2=C(CC(C)(C)CC2=O)N1 (centres undefined) was read as Dicer inh 3.4.
For N#CCOc1ccc(C(F)(F)F)cn1 the results were Dicer inh inactive.
For Cc1cccc(C)c1NC(=O)NCc1ccccc1 the results were Dicer inh inactive.
Screening COc1ccc(C2NC(=O)c3c(sc4c3CCC4)N2)cc1 (centres undefined) returned Dicer inh inactive.
For Cc1ccccc1NC(=O)N(Cc1cccs1)C(=O)CC#N the results were Dicer inh 3.7.
`Cc1cccc(C)c1C(=O)NC(=O)Nc1c(F)cc(F)cc1F` gave Dicer inh 56.
Screening O=C(c1ccc([N+](=O)[O-])cc1)c1ccc2c(c1)CCC2 returned Dicer inh 3.6.
Screening O=C(Nc1ccc(Cl)cc1)c1cncc(C#Cc2ccccc2)c1 returned Dicer inh inactive.
`Cc1ccc2c(c1)-n1c(nn(Cc3ccccc3)c1=O)CO2` gave Dicer inh inactive.
Screening Cc1ccc(S(=O)(=O)NC(=O)NN2CCCCCC2)cc1 returned Dicer inh inactive.
`Cn1c(=O)n(C)c2cc(S(=O)(=O)Nc3ccc(C(=O)O)cc3)ccc21` gave Dicer inh inactive.
For N#Cc1c(-c2ccc(F)cc2)c2c([nH]c1=O)-c1ccccc1CC2 the results were Dicer inh inactive.
CC1Cc2cc(/C(O)=C3/C(=O)C(=O)N(CCN(C)C)C34C(=O)N(C)c3ccccc34)ccc2O1 (centres undefined) was read as Dicer inh 4.4.
For Oc1sc(-c2ccccc2)cc1C=Nc1ccccc1Cl the results were Dicer inh inactive.
CCOc1nc(-c2ccc(Cl)cc2)ccc1-c1noc(-c2ccco2)n1 was read as Dicer inh inactive.
`Cc1cc(Cl)cc(C)c1OCCn1ccnc1` gave Dicer inh inactive.
CCOC(=O)C1=NOC2C(=O)N(c3ccc(F)cc3)C(=O)C12 (centres undefined) was read as Dicer inh inactive.
Screening Clc1ccccc1-c1csc(NCC2CCCO2)n1 (centres undefined) returned Dicer inh inactive.
Screening N#CCCN(Cc1ccccc1)C(=S)Nc1ccc(F)cc1 returned Dicer inh inactive.
For Clc1ccccc1-n1nc2ccc3nonc3c2n1 the results were Dicer inh inactive.
For CCCN1C2=NCCCN2c2ccccc21 the results were Dicer inh inactive.
`O=C(CSc1nc2ccccc2nc1N1CCOCC1)N1CCN(c2cccc(Cl)c2)CC1` gave Dicer inh 3.5.
`C=CCSc1nc(N)c2c3c(sc2n1)CCCC3` gave Dicer inh inactive.
`CCCCc1c(C)c(C#N)c2nc3ccccc3n2c1N1CCN(CCO)CC1` gave Dicer inh inactive.
CCOC(=O)c1nnn(-c2nonc2N)c1CN1CCc2ccccc2C1 was read as Dicer inh inactive.
For CC(C)c1nnc(-c2cc3sccc3s2)o1 the results were Dicer inh inactive.
Screening CC(C)c1ccc(Nc2c(Nc3ccc(C(C)C)cc3)c(=O)c2=O)cc1 returned Dicer inh inactive.

Compound activity deposited in PubChem BioAssay by Center for Chemical Genomics, University of Michigan.
